# The list is not random: actives were taken first. Their share in the collection is about 10%.
# GLS inh: qHTS for Inhibitors of Glutaminase (GLS); actives 0.21% (n = 410,000); Potency, µM (doses to about 45.5 µM), without a hit: at the highest dose activity change, negative = inhibition, hits mostly inhibitors; Glutaminase kidney isoform, mitochondrial (Homo sapiens), O94925; GLS enzymatic activity, qHTS titration; further: on the % scale 0 is the no-effect control and ±100 the full control effect
#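 Coupled fluorescence readout: glutamate oxidase/HRP/Amplex Red detect glutamate formed by hKGA from L-glutamine (1 mM solution added). Buffer 45 mM KH2PO4 pH 8.2, 0.02% Tween-20; reads at t0 and 30 min RT.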
# G9a inh: qHTS Assay for Inhibitors of Histone Lysine Methyltransferase G9a; Histone-lysine N-methyltransferase EHMT2 (Homo sapiens), Q96KQ7; G9a H3K9 monomethylation, AlphaScreen, 2 h; Potency, µM (highest dose often 102 µM), for inactives: at the top dose activity, negative = inhibition, actives largely listed as inhibitors; actives 8.8% (n = 350,000); further: on the % scale 0 is the no-effect control and ±100 the full control effect; nearly all actives have a fitted effect of over 75% in size
#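 Methyltransferase reactions run at room temperature for 2 h (20 nM enzyme, 500 nM biotin-H3K9 peptide, 20 uM SAM) after a 15 min compound preincubation; product detected by AlphaScreen beads and anti-H3K9me1 antibody.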
# HP1b binding inh: HTS for Inhibitors of HP1-beta Chromodomain Interactions with Methylated Histone Tails; Chromobox protein homolog 1 (Homo sapiens), P83916; AlphaScreen HP1-beta / biotin-H3K9me3 peptide binding; Potency, µM (highest dose often 114 µM), for the others: at the highest dose activity change, negative = inhibition, most hits filed as inhibitors; actives 0.56% (n = 390,000); AID 540317, 2011; further: nearly all actives have a fitted effect of over 70% in size
#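 Compound inhibition of the preformed complex between 50 nM HP1-beta and 50 nM biotinylated H3K9me3 peptide was read by AlphaScreen. Buffer was PBS pH 7.4 with 0.01% Tween-20. Incubations ran 30 min at room temperature, with 10 ug/mL donor/acceptor beads.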
# JMJD2A Tudor: qHTS Assay for Inhibitors of JMJD2A-Tudor Domain; Potency, µM (titrated, usually from 114 µM), for the others: top-dose activity change, negative = inhibition, most hits filed as inhibitors; AlphaScreen JMJD2A-Tudor / H3K4me3 peptide binding; AID 504339, 2011; Lysine-specific demethylase 4A (Homo sapiens), O75164; actives 4.4% (n = 390,000); further: on the % scale 0 is the no-effect control and ±100 the full control effect; nearly all actives have a fitted effect of over 50% in size
# L3MBTL1 block: qHTS Assay for the Inhibitors of L3MBTL1; AlphaScreen L3MBTL1–H3K9me1 peptide binding; Potency, µM (doses to about 57.1 µM), inactives show at the top dose activity, negative = inhibition, usual class: inhibitors; actives 0.66% (n = 230,000); AID 485360, 2010; further: on the % scale 0 is the no-effect control and ±100 the full control effect; nearly all actives have a fitted effect of over 60% in size
#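 First, the protein-peptide complex forms for 30 min at room temperature (L3MBTL1 50 nM, biotinylated H3K9me1 peptide 75 nM). Next, compounds are pin-transferred and incubated 30 min. Finally, AlphaScreen beads are added and read after 30 min.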
# BAZ2B block: qHTS Assay for Inhibitors of BAZ2B | Bromodomain adjacent to zinc finger domain protein 2B (Homo sapiens), Q9UIF8 | AlphaScreen BAZ2B-H3K14Ac peptide displacement | Potency, µM (series often up to 114 µM), without a hit: at the top dose activity change, negative = inhibition, actives largely listed as inhibitors | actives 4.4% (n = 360,000); further: on the % scale 0 is the no-effect control and ±100 the full control effect; nearly all actives have a fitted effect of over 60% in size
#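 In this displacement format the biotinylated H3(5-23) peptide acetylated at Lys14 serves as ligand at 50 nM, with BAZ2B at 50 nM in PBS pH 7.4 containing 0.01% Tween-20. Donor and acceptor beads are 10 ug/mL final.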
# Starred values were filed as active, the others as inactive; ? = inconclusive; / = no result given; ! = not active in a repeat; [ ] = remark or other dose. The call rests on the fitted dose curve; in most records, active means well fitted curve in the direction sought with a large enough effect; inconclusive means small, poorly fitted or top-dose-only effect, or another doubt; inactive means no such curve, though single readings can be large; an effect the other way counts as inactive or inconclusive. Potency means the concentration at half of the fitted maximal effect.
SMILES,GLS inh,G9a inh,HP1b binding inh,JMJD2A Tudor,L3MBTL1 block,BAZ2B block
CCOc1ccc(C(=O)NC(=S)Nc2ccccc2N2CCC(C)CC2)cc1[N+](=O)[O-],-2.7%,-4.1%[59 µM],-1.3%,-26.7%,0.1%,?
CCOc1ccccc1C(=O)N(Cc1cc(OC)c(OC)c(OC)c1)C1CCS(=O)(=O)C1 (stereo not given),1.3%,11.7%[59 µM],15.3%,-16.7%,/,2.0%
COc1cc(OC)cc(C(=O)N2CCN(Cc3ccccc3[N+](=O)[O-])CC2)c1,1.0%,7.94µM*,?,-6.0%[11.4 µM],-6.6%,20µM*
CCOC(=O)c1c(CSc2cccs2)n(C)c2cc(Br)c(O)c(CN(C)C)c12,-10.3%,/,?,63.1µM*,-22.5%,39.8µM*
COC(=O)c1ccc2c(=O)n(NC(C)=O)c(=S)[nH]c2c1,3.7%,?,?,3.55µM*,/,50.1µM*
CCOC(=O)C1CCCN(c2ncnc3c2cnn3-c2ccc(C)c(Cl)c2)C1 (stereo not given),-4.1%,21.0%[59 µM],39.1%,25.4%,/,21.6%
CCOc1cccc(N)c1,-7.1%,2.0%[0.501 µM],25.1%,-11.7%,-2.7%,12.9%
Cc1ccc(-c2cc(-c3ccc(F)cc3)nc(N)c2C#N)o1,5.5%,2.51µM*,45.3%,-3.7%,/,-2.7%
CCOC(=O)c1sc(NC(=O)COc2ccc3c(c2)OCO3)nc1C,-11.9%,39.8µM*,43.5%,1.4%,/,-2.1%
O=C(CCS(=O)(=O)c1ccccc1)Nc1nc2c(s1)COc1ccccc1-2,19.5%,50.1µM*,12.6%,-27.2%,-1.2%,-37.4%
CC(=O)OCC(NC(=O)C(C)NC(=O)OC(C)(C)C)C1OC(n2ccc(=O)[nH]c2=O)C(OC(C)=O)C1OC(C)=O (stereo not given),/,/,43.0%,-9.7%,/,/
COC(=O)c1nc(N2CCN(S(=O)(=O)c3ccc(C)cc3)CC2)c2ccccc2n1,/,/,29.8%,-21.8%,/,/
COc1ccc(CC(=O)N/N=C/c2cccn2-c2ccc([N+](=O)[O-])cc2)cc1OC,8.7%,?,?,44.7µM*,?,39.8µM*
COc1ccc(Br)c2c1-c1nc(NC(=O)c3ccc(F)cc3)sc1C2,2.2%,-21.9%[59 µM],33.8%,-25.5%,/,70.8µM*
CC1CC(C)CN(CC(=O)N2CCOCC2)C1 (stereo not given),5.1%,8.91µM*,-19.6%,25.1µM*,1.5%,50.1µM*
O=C(Cc1c[nH]c2ccccc12)Nc1ccc(N2CCOCC2)cc1,0.0%,22.4µM*,-0.2%,?,-19.2%,?
CCCNC(=O)C1CCC(Cn2c(=O)c3sccc3n(CC(=O)NCc3cccc(OC)c3OC)c2=O)CC1 (stereo not given),-16.6%,-26.0%[59 µM],21.6%,-10.9%,/,1.2%
COc1ccccc1OCCNc1nc2c(c(=O)n(C)c(=O)n2C)n1C,-15.6%,18.6%[59 µM],-20.8%,22.4µM*,2.2%,11.8%
C=C(C)CN(CC)C(=O)CSc1ccc(S(=O)(=O)N2CCN(C)CC2)cn1,-17.1%,44.7µM*,38.4%,-4.1%,1.2%,9.2%
Cn1c(CCNC(=O)c2ccco2)nc2cc(NC(=O)c3ccccc3)ccc21,-5.1%,-36.2%,49.6%,-7.5%,/,?
Cc1cc(NC(=O)Cc2ccccc2)cc(-c2nc3ccccc3o2)c1O,-0.8%,10.0%[59 µM],30.1%,-10.4%,/,-14.5%
COc1cccc(N2C(=O)CSC23C(=O)N(Cc2ccccc2)c2ccccc23)c1 (stereo not given),-4.8%,?,18.3%,-10.3%,/,-26.0%
CCOc1ccc(/C=C/C(=O)Nc2ccc(N3CCOCC3)cc2)cc1,?,/,-9.1%,25.1µM*,-1.6%,-3.1%
O=c1c(N2CCN(c3cccc(C(F)(F)F)c3)CC2)csc2ccc(Cl)cc12,3.8%,3.0%[59 µM],37.3%[57 µM],-7.3%,/,-21.4%
Cc1cc(C)nc(Nc2cccc3ccccc23)n1,3.2%,/,21.2%,-7.8%,/,-11.6%
SMILES,GLS inh,G9a inh,HP1b binding inh,JMJD2A Tudor,L3MBTL1 block,BAZ2B block
CCn1c(CN2CCN(c3ccc(OC)cc3)CC2)nc2cc(S(=O)(=O)N(C)C)ccc21,10.3%,?,1.1%,?,/,-32.6%
COc1ccc(S(=O)(=O)N(C)CC(=O)Nc2ccccc2SC)cc1,8.8%,72.2%[59 µM],31.4%,-5.4%,5.9%,38.1%
Cc1ccc2c(c1)NC(=O)C(CC(=O)NC1CCCCC1C)O2 (stereo not given),-7.3%,44.7µM*,60.3%,2.1%,15.5%,5.0%
CCCOc1ccc(CNC(=O)C(C)n2nc(C)n3c(cc4occc43)c2=O)cc1 (stereo not given),0.7%,10.6%[59 µM],4.3%,-10.5%,/,-4.2%
COc1ccc(C(=O)Cc2cc(OC)c(OC)cc2[N+](=O)[O-])c(OC)c1,11.2µM*,-1.9%[59 µM],5.7%,-5.8%,2.4%,10.0%
COc1ccc(C(=O)COC(=O)C2CCN(c3ccc(C(F)(F)F)cn3)CC2)c(OC)c1,0.8%,-33.1%,43.5%,-0.7%,-0.3%,-3.5%
CC1(C)CC(N2CCN(Cc3ccccc3)CC2)=CC(=[N+]2CCCCC2)C1,-13.2%,?,70.8µM*,17.8µM*,/,-20.0%
CCOC(=O)NC(=O)CSc1ccc(S(=O)(=O)N2CCCCC2)cn1,-7.0%,/,61.0%,-8.1%,-5.1%,/
O=C(NCCCN1CCOCC1)c1cc2c(=O)[nH]c3ccccc3c2s1,-13.4%,26.3%[59 µM],8.8%,-16.4%,24.2%,3.7%
CCCOC(=O)C1[C@H]2C(=O)N(Cc3ccco3)C[C@]23C=C[C@H]1O3 (stereo not given in full),-2.3%,50.1µM*,37.6%,-18.0%,-1.8%,9.8%
O=C(Nc1nnc(-c2ccc(F)cc2)o1)C1CCCN1S(=O)(=O)c1cccs1 (stereo not given),8.8%,?,34.9%,44.7µM*,-3.5%,79.4µM*
O=C1C(=O)N(CCN2CCOCC2)C(c2cccc(Cl)c2)/C1=C(\O)c1ccc2c(c1)OCCO2 (stereo not given),13.1%,35.5µM*,4.6%,-16.3%,/,?
C=CC[n+]1c(-c2ccc(OC)cc2)csc1NNC(=O)Nc1ccccc1,10.2%,14.1µM*,-34.2%,50.1µM*,/,10µM*
COc1ccc(NC(=O)CSc2ccc3nc(-c4ccccc4)cn3n2)c(OC)c1,4.6%,?,28.8%[57 µM],-7.8%,/,4.1%
NC(=O)c1c(NC(=O)C2CCCO2)sc2c1CCCC2 (stereo not given),-14.3%,3.16µM*,?,?,-4.4%,-28.7%
C=CCN(CC=C)CCOc1ccccc1,1.4%,12.6µM*,-18.0%,3.55µM*,0.4%,56.2µM*
COc1ccc(N2CCN(C(=O)CSc3nnc4c(C)cc5cc(C)ccc5n34)CC2)cc1,17.4%,44.7µM*,-27.7%,-18.8%,-6.7%,?
CC(=O)c1ccc(N2CCN(C(=O)c3cc4c(s3)-c3ccccc3OC4)CC2)cc1,0.2%,2.1%[59 µM],36.2%,-2.5%,/,9.9%
